# Measured values reported in ChEMBL document CHEMBL1157539, “Thousands of chemical starting points for antimalarial lead identification” (Nature, 2010).
# Assays:
# Type in all cases: functional
# Plasmodium falciparum [1] = assay: GSK_TCMDC: Inhibition of Plasmodium falciparum 3D7 in whole red blood cells, using parasite LDH activity as an index of growth. Test compounds present at 2uM
# Plasmodium falciparum [2] = assay: GSK_TCMDC: Inhibition of Plasmodium falciparum Dd2 in whole red blood cells, using parasite LDH activity as an index of growth. Test compounds present at 2uM
# HepG2 = assay: GSK_TCMDC: Percent inhibition of human HepG2 cell line. Test compounds present at 10uM.
SMILES,Inhibition (Plasmodium falciparum [1]) [%],Inhibition (Plasmodium falciparum [2]) [%],Inhibition (HepG2) [%]
CCN1CCN(CC(O)CNC(=O)Nc2ccc(Cl)cc2)CC1.O=C(O)C(F)(F)F (stereo not drawn),100,99,29
COc1ccc2nccc([C@@H](O)CN3CCC(NC(=O)C(=O)c4c[nH]c5c(C)cccc45)CC3)c2c1,100,94,17
Cn1c(NC(=O)C2CCC(CNC(=O)c3ccc(O)c(-c4ccc(Cl)c(Cl)c4)c3)CC2)nc2ccccc21 (stereo not drawn),99,100,40
Cn1nc(C(F)(F)F)c(-c2ccc(Br)cc2)c1NC(=O)Cc1ccccc1F,100,100,6
CCNC(C)(C)CN(Cc1ccc(-c2ccc(C(F)(F)F)cc2)cc1)C(=O)Cn1c(CCc2cccc(F)c2F)nc(=O)c2ccccc21.O=C(O)C(O)C(O)C(=O)O,97,70,47
Fc1cc(Cl)ccc1Nc1ccnc2cc(-c3ccc(CNCCN4CCOCC4)o3)ccc12,100,100,13
CC(C)(C)NS(=O)(=O)c1cc(C(=O)N2CCC(CCN3CCC(C(=O)c4ccc(F)cc4)CC3)(c3cccc(F)c3)CC2)c(Cl)cc1F,99,99,0
COc1cccc(NC(=O)Cn2c(C)c(C(=O)C(F)(F)F)c3ccccc32)c1,97,94,2
O=C(Nc1ccc(C(F)(F)F)cc1)c1cccc(S(=O)(=O)NC2CCN(CC3CCCCC3)C2)c1.O=C(O)C(F)(F)F (stereo not drawn),98,10,32
O=C(Cn1c(CCc2cccc(F)c2F)nc(=O)c2cccnc21)N(Cc1ccc(-c2ccc(C(F)(F)F)cc2)cc1)C1CCN(C2CCOCC2)CC1.O=C(O)C(O)C(O)C(=O)O,94,67,100
Cc1ccc(S(=O)(=O)NC(=N)NC(N)=O)cc1,94,2,26
OCCN1CCN(c2ccc(Nc3ccnc4cc5ccccc5cc34)cc2)CC1,100,100,98
CC(CN(C)C)C(=O)Nc1cccc(-c2ccc(-c3nc4cc(F)ccc4[nH]3)s2)c1 (stereo not drawn),100,99,3
c1ccc(Oc2ccc(Nc3ccnc(Nc4ccc(CN5CCOCC5)cc4)n3)cc2)cc1,92,38,46
FC(F)(F)Oc1ccc(-c2cnc3ccc(NCc4ccncc4)nn23)cc1,97,54,19
C=CCOc1ccc(CNC2CCN(Cc3ccccc3)CC2)cc1Br.O=C(O)C(=O)O,92,8,9
COC(=O)C(c1ccc(NC(=O)[C@H](CC(C)C)NC(=O)OC(C)(C)C)cc1)c1ccc(NC(=O)[C@H](CC(C)C)NC(=O)OC(C)(C)C)cc1,94,42,0
Cc1cc2cc(-c3ccc(CN)cc3)ccc2nc1N,92,8,18
Cc1c(CNCCCNc2cc(=O)c3ccccc3[nH]2)sc(C(F)F)c1Br.Cl,98,29,0
NC(=O)c1c(Cl)nc2ccccc2c1Cl,91,0,2
O=C(C=Cc1ccc(Cl)c(Cl)c1)NCCCCCN1CCCC(CCCNC(=O)c2ccc3c(c2)OCO3)C1 (stereo not drawn),95,4,30
Cc1cc(N[C@@H](CC(C)C)C(=O)NCCCOC(C)C)nc(NCCc2ccc(F)cc2)n1.O=C(O)C(F)(F)F,87,19,5
Nc1cccc(CNCc2ccc(-c3ccc(-c4nc5cc(C(F)(F)F)ccc5[nH]4)s3)cc2)c1.O=C(O)C(F)(F)F,100,98,28
CCN(CC)CCN(Cc1ccc(-c2ccc(C(F)(F)F)cc2)cc1)C(=O)Cn1c(CCc2cccc(F)c2F)nc(=O)c2cccnc21.O=C(O)C(O)C(O)C(=O)O,100,89,75
Cc1nc(-c2cccc(C(F)(F)F)c2)n2nc(Nc3ccc(OCCN4CCCC4)cc3)ncc12,99,29,30
CCCNc1ccc(-c2cc(C(N)=O)c3[nH]cc(C4CCN(S(=O)(=O)CC)CC4)c3c2)cn1.O=C(O)C(F)(F)F,99,42,6
